PubChem BioAssay (NCATS)
“And” between values parts separate entries of the source, which are not always exact repeats. Equal entries are not always repeated. Inconclusive results are not listed. Where a structure was tested more than once in an assay, its records may differ in their call. The source made the active and inactive calls. Unless noted, calls come from the whole dose curve.

Key:
[1] = molecular target: Bile acid receptor (Homo sapiens) (UniProt Q96RI1); test: qHTS assay for small molecule antagonists of farnesoid X receptor signaling (AID 588526); note: % is set by controls: 0 for no effect and ±100 for the full control effect
Procedure, shortened: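 Beta-lactamase reporter antagonist mode: HEK293T FXR-UAS-bla cells, titrated compound, CDCA stimulation, 16 h 37 C, CCF4 dye 2 h RT. Data normalized to CDCA 50 uM and DMSO; Hill-fit IC50.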

[2] = molecular target: Glucocorticoid receptor (Homo sapiens) (UniProt P04150); test: qHTS assay for small molecule antagonists of glucocorticoid receptor signaling (AID 588533; active = well fitted inhibition curve with a large enough effect in the signal ratio, with a control signal flat, not every such curve was filed as active; the % refers to the signal ratio;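 note: cells stimulated with 2 nM dexamethasone as agonist; % is set by controls: 0 for no effect and ±100 for the full control effect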)
Procedure, shortened: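 Antagonist-mode qHTS: compound titrations added to GRE-bla HeLa cells, then dexamethasone 2 nM final; 18 h, 37 C. CCF4 FRET fluorescence normalized to dexamethasone and DMSO; IC50 from Hill fit.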

[3] = qHTS assay for small molecule antagonists of peroxisome proliferator-activated receptor delta signaling (AID 588535; active = well fitted inhibition curve with a large enough effect in the signal ratio, with a control signal flat, not every such curve was filed as active; the % refers to the signal ratio;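 for max response: cells co-treated with a PPAR-delta agonist as stimulator during compound exposure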); conditions: HEK293T PPARd-UAS-bla, beta-lactamase FRET ratio, 18 h; 460 nm channel
Procedure, shortened: (§1)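 Cell-based beta-lactamase assay in antagonist mode: 4000 HEK293T PPAR-delta-UAS-bla cells per well, 5 hr preincubation then 18 hr compound incubation at 37 C. IC50 obtained by Hill equation fitting.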

[4] = molecular target: Peroxisome proliferator-activated receptor delta (Homo sapiens) (UniProt Q03181); test: as above
Procedure, shortened: as §1

[5] = molecular target: Peroxisome proliferator-activated receptor gamma (Homo sapiens) (UniProt P37231); test: qHTS assay for small molecule antagonists of peroxisome proliferator-activated receptor gamma signaling (AID 588537; active = well fitted inhibition curve with a large enough effect in the signal ratio, with a control signal flat, not every such curve was filed as active; the % refers to the signal ratio; note: potency is the fitted concentration of half-maximal effect)
Procedure, shortened: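 Inhibitors of agonist-stimulated UAS-bla reporter activity were sought in HEK293 cells; rosiglitazone (50 nM) defined full signal and DMSO baseline. Curves fitted to Hill model gave IC50 and efficacy.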

[6] = molecular target: Vitamin D3 receptor (Homo sapiens) (UniProt P11473); test: qHTS assay for small molecule antagonists of vitamin D receptor signaling (AID 588541); note: potency is the fitted concentration of half-maximal effect
Procedure, shortened: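 Antagonist-mode beta-lactamase reporter assay: HEK293T VDR-UAS-bla cells were exposed to titrated compound alongside 1-alpha,25-dihydroxyvitamin D3 at 3 nM final for 16 h. Values were normalized to the 50 nM agonist control and DMSO basal, with IC50 and efficacy from Hill equation fits.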

[7] = molecular target: Vitamin D3 receptor (Homo sapiens) (UniProt P11473); test: qHTS assay for small molecule agonists of vitamin D receptor signaling (AID 588543);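 note: 0% = DMSO basal and 100% = reference agonist control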
Procedure, shortened: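 GeneBLAzer VDR-UAS-bla HEK293T cells in 2% charcoal-stripped FBS medium were dosed with compound titrations for 16 h at 37 °C; CCF4 β-lactamase readout (405 nm ex, 460/530 nm em). EC50 and efficacy from Hill fits, normalized to 50 nM calcitriol (100%) and DMSO (0%).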

[8] = qHTS assay for small molecule agonists of retinoid X receptor alpha signaling (AID 588544); conditions: HEK293T RXRa-UAS-bla, beta-lactamase reporter, 18 h; 530 nm emission;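 for activation: 0% = DMSO basal wells and 100% = reference agonist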
[9] = molecular target: Retinoic acid receptor RXR-alpha (Homo sapiens) (UniProt P19793); test: as above
[10] = molecular target: Thyroid hormone receptor beta (Homo sapiens) (UniProt P10828); test: qHTS assay for small molecule agonists of thyroid hormone receptor beta signaling (AID 588545)
Procedure, shortened: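 In this cell-based screen, titrated compounds act on HEK 293 cells held in medium with 2% charcoal/dextran FBS, NEAA and pyruvate for 18 hrs at 37 C. Responses are expressed relative to T3 (10 nM) as 100% and basal DMSO as 0%.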

[11] = molecular target: DNA dC->dU-editing enzyme APOBEC-3G (Homo sapiens) (UniProt Q9HC16); test: qHTS for inhibitors of Vif-A3G interactions: Validation (AID 588379; active = well fitted inhibition curve with a large enough effect; note: 0% is about no effect)
Procedure, shortened: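 HeLa cells stably expressing Vif and A3G-eYFP, 700 cells/well, incubated overnight at 37 deg C, then exposed to compound overnight at 37 deg C. Inhibition of Vif-mediated degradation read as increased yellow fluorescence (Ex 488/Em 500-530) by laser-scanning cytometry.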

[12] = molecular target: Ubiquitin carboxyl-terminal hydrolase 1 (Homo sapiens) (UniProt O94782); test: Inhibitors of USP1/UAF1: Pilot qHTS (AID 504865; active = well fitted inhibition curve with a large enough effect; note: nearly all actives have a fitted effect of over 35% in size; note: potency is the fitted concentration of half-maximal effect)
Procedure, shortened: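 USP1/UAF1 complex (1nM) preincubated with compound 15 min at room temperature, then Ub-Rho substrate (150nM final) added. Fluorescence read kinetically at 480/540 nm, 6 reads every 60 seconds. Buffer: 50mM HEPES pH 7.8, 0.5mM EDTA, 0.1 mg/ml BSA, 1mM TCEP, 0.01% Tween-20.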

[13] = molecular target: Estrogen receptor (Homo sapiens) (UniProt P03372); test: qHTS assay for small molecule antagonists of estrogen receptor alpha signaling (AID 588513; active = well fitted curve in the direction sought with a large enough effect in the signal ratio, with a control signal flat, not every such curve was filed as active; the % refers to the signal ratio; note: % is set by controls: 0 for no effect and ±100 for the full control effect)
Procedure, shortened: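 ER-alpha-UAS-bla GripTite HEK 293 cells in medium with 2% charcoal/dextran-treated FBS were preincubated 4 h at 37 C, dosed with compound (1:2 titration), stimulated with 0.5nM 17-beta-estradiol for 18 h, then read by CCF4 beta-lactamase fluorescence.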

[14] = molecular target: Androgen receptor (Homo sapiens) (UniProt P10275); test: qHTS assay for small molecule antagonists of androgen receptor signaling (AID 588516; active = well fitted curve in the direction sought with a large enough effect in the signal ratio, with a control signal flat, not every such curve was filed as active; the % refers to the signal ratio; note: potency is the fitted concentration of half-maximal effect)
Procedure, shortened: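 AR-UAS-bla-GripTite HEK 293 cells (2000/well, 5 h at 37 C) received compound titrations, then R1881 at 10 nM final; after 16 h at 37 C, CCF4 dye 2 h RT, beta-lactamase fluorescence read; IC50 from Hill fits.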

[15] = molecular target: Glucocorticoid receptor (Homo sapiens) (UniProt P04150); test: qHTS assay for small molecule agonists of glucocorticoid receptor signaling (AID 588532; active = well fitted curve in the direction sought with a large enough effect in the signal ratio, with a control signal flat; the % refers to the signal ratio;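 note: 100% = dexamethasone at 0.1 µM and 0% = DMSO only wells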); conditions: HeLa MMTV-bla, beta-lactamase ratio, agonist, 18 h; stronger effect = higher value; percent of dexamethasone control, DMSO zero
Procedure, shortened: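 Using MMTV-bla HeLa cells in medium with 1% stripped FBS and 25 mM HEPES, compounds were titrated and incubated overnight-length (18 h). Beta-lactamase cleavage of CCF4 was quantified by dual-emission fluorescence.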

[16] = molecular target: Androgen receptor (Homo sapiens) (UniProt P10275); test: qHTS assay for small molecule agonists of androgen receptor signaling (AID 588515; active = well fitted curve in the direction sought with a large enough effect in the signal ratio, with a control signal flat; the % refers to the signal ratio; note: % is set by controls: 0 for no effect and ±100 for the full control effect); conditions: AR-UAS-bla HEK293, beta-lactamase ratio, agonist 16 h; stronger effect = higher value
Procedure, shortened: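 EC50 and efficacy came from Hill fits of titrations (up to 92 uM) normalized to 30 nM R1881 as 100% and DMSO as 0%. Compound exposure was 16 h at 37 C on AR-UAS-bla HEK293 cells, with a 405/460/530 nm CCF4 fluorescence read.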

[17] = molecular target: Estrogen receptor (Homo sapiens) (UniProt P03372); test: qHTS assay for small molecule agonists of estrogen receptor alpha signaling (AID 588514);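 note: 0% = vehicle only and 100% = reference agonist; nearly all actives have a fitted effect of over 70% in size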
Procedure, shortened: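 Reporter-gene assay. […] controls beta-lactamase in HEK 293 GripTite cells; after 18 hrs with compound, CCF4 substrate is added for 2 hrs and fluorescence is read.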

Sequence of Estrogen receptor (Homo sapiens) (P03372 whole entry, looked up): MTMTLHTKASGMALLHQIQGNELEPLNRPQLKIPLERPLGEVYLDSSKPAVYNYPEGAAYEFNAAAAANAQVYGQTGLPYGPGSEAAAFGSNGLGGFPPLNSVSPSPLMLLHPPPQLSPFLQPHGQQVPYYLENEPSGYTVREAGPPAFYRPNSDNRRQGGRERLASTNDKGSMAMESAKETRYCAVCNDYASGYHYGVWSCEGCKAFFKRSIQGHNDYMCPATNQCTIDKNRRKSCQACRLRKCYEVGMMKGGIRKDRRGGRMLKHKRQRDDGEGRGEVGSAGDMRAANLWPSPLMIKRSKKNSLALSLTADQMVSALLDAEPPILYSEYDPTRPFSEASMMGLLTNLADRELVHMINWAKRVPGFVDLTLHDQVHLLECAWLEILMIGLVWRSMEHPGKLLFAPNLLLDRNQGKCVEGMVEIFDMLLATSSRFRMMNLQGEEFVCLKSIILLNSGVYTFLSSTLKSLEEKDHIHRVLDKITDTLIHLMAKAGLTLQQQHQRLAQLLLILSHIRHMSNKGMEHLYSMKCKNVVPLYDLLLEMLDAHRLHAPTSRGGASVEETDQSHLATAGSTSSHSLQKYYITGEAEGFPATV
Sequence of Ubiquitin carboxyl-terminal hydrolase 1 (Homo sapiens) (O94782 whole entry, looked up): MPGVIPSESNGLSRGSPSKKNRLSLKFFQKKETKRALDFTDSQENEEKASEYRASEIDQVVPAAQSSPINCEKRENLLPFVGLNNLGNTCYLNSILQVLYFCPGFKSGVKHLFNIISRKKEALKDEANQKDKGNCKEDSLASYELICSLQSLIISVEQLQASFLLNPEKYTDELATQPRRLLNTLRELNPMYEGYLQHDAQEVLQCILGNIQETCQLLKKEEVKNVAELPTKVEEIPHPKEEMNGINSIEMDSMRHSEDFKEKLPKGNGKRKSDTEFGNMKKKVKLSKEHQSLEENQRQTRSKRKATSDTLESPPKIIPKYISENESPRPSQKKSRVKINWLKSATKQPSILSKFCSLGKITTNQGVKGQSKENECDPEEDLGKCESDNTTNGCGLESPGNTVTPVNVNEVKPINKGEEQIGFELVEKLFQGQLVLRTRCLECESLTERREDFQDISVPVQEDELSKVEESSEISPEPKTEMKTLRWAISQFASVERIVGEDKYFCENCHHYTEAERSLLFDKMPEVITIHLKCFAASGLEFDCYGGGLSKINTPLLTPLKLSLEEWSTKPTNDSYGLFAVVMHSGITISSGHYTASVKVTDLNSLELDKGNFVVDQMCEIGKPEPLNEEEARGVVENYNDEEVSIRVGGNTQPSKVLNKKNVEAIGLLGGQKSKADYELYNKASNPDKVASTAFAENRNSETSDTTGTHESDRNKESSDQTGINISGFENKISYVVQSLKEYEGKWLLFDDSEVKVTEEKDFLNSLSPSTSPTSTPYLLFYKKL
Sequence of DNA dC->dU-editing enzyme APOBEC-3G (Homo sapiens) (Q9HC16 whole entry, looked up): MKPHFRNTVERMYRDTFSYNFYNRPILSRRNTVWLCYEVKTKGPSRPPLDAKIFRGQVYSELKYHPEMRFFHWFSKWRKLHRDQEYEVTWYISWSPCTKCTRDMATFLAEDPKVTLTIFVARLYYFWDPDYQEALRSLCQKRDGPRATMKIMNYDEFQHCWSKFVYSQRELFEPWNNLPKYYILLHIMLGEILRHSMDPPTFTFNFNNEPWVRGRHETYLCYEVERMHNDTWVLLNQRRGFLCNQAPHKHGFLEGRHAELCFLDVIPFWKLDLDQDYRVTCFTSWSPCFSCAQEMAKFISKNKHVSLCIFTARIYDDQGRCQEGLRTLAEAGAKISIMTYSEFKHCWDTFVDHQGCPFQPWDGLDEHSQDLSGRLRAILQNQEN
Sequence of Androgen receptor (Homo sapiens) (P10275 whole entry, looked up): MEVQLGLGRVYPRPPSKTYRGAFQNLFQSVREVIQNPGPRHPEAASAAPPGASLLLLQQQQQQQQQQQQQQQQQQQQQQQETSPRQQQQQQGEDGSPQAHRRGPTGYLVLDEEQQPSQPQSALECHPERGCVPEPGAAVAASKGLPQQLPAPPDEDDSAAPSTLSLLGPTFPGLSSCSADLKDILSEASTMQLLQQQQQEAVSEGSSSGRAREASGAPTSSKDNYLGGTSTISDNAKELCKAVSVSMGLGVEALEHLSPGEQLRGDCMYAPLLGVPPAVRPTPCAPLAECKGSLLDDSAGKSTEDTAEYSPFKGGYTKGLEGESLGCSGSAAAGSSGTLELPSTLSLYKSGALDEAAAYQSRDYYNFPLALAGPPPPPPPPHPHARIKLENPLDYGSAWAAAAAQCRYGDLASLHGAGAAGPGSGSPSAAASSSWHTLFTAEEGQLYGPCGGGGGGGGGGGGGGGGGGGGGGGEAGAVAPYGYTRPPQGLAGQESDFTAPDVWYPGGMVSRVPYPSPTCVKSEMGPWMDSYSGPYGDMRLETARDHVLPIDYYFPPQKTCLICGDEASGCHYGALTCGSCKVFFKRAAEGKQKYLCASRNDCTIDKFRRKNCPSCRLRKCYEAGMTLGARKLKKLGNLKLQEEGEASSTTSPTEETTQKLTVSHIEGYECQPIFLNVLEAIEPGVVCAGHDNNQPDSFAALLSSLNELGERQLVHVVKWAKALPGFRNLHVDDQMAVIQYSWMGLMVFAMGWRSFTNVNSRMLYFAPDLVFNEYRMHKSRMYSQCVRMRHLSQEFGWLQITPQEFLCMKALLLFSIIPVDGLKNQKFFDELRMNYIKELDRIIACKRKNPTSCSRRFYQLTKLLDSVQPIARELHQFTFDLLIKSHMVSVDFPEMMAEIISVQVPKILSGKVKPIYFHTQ
Sequence of Glucocorticoid receptor (Homo sapiens) (P04150 whole entry, looked up): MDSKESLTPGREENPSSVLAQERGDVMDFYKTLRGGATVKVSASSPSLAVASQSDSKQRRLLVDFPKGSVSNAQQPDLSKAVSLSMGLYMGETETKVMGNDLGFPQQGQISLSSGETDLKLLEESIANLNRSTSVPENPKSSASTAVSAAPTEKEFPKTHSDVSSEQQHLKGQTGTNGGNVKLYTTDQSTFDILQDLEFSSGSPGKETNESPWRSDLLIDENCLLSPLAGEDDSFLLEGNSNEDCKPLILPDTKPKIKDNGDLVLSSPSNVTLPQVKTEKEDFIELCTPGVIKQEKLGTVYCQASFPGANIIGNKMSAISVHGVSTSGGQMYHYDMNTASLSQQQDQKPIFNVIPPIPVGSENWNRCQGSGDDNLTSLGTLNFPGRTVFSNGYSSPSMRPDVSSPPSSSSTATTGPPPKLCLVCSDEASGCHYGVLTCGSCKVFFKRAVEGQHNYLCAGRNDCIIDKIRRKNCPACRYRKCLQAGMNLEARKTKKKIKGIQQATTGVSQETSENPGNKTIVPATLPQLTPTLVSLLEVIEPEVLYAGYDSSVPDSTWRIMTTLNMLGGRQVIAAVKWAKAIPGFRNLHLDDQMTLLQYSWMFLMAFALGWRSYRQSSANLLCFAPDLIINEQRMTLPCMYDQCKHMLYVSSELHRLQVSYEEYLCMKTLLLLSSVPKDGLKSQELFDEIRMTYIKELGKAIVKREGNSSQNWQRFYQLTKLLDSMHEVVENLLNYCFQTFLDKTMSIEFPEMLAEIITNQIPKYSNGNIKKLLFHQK
Sequence of Retinoic acid receptor RXR-alpha (Homo sapiens) (P19793 whole entry, looked up): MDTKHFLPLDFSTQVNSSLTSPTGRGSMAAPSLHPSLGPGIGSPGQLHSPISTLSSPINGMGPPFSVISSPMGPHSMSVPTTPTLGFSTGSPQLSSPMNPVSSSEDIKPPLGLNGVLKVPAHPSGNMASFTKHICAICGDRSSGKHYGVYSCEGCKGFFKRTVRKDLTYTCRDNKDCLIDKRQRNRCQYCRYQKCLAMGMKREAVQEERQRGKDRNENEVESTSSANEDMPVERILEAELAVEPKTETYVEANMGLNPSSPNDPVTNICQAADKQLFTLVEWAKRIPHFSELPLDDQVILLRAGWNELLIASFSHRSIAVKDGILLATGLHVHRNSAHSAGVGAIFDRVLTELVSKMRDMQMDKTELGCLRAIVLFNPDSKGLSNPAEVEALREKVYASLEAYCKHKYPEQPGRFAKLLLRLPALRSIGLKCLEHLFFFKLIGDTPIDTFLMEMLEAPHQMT
Sequence of Peroxisome proliferator-activated receptor delta (Homo sapiens) (Q03181 whole entry, looked up): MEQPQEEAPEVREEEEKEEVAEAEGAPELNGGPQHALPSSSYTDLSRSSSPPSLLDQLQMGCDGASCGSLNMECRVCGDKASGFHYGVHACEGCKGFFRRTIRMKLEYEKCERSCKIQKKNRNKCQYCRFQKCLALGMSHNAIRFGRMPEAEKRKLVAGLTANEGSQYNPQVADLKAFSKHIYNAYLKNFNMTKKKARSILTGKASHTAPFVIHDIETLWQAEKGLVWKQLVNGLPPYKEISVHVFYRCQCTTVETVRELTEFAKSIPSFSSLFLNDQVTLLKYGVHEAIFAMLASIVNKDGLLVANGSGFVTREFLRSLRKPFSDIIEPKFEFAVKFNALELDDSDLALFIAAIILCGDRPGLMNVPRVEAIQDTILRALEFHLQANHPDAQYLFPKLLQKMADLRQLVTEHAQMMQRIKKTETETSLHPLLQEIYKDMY
Sequence of Bile acid receptor (Homo sapiens) (Q96RI1 whole entry, looked up): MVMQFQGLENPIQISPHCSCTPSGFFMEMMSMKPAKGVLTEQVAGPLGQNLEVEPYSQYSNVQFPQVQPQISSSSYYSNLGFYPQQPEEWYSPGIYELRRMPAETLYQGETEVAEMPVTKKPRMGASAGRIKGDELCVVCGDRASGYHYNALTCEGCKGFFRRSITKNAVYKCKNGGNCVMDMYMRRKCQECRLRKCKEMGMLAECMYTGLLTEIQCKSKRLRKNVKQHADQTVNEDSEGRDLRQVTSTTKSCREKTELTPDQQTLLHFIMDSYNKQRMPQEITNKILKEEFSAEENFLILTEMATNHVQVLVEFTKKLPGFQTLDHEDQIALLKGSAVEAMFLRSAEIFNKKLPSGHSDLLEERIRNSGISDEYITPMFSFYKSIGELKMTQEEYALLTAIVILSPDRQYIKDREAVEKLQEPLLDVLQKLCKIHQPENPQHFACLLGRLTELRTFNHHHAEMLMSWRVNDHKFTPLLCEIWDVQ

CCCCOC(=O)CC(CC(=O)OCCCC)(OC(C)=O)C(=O)OCCCC
10.7%: max response [8]
0.806%: max response [3]
inactive: outcome [1] | outcome [2] | outcome [4] | Potency [5] | Potency [6] | outcome [7] | outcome [9] | outcome [10]

CNCCCCOc1ccccc1Cc1ccccc1
inactive: outcome [11]

CCCCCCCCCCCCCC(=O)OC(C)C
inactive: Potency [12] | Potency [13] | Potency [14] | activation [15] 5.08% | outcome [2] | Potency [5] | Potency [6] | outcome [7] | outcome [9] | outcome [10]
-13.5%: max response [8]

O=C(c1ccc(F)cc1)C1CCN(CCn2c(=S)[nH]c3ccccc3c2=O)CC1
inactive: Potency [12] | outcome [11]

NCCNc1cccc2ccccc12
15.9%: max response [8]
active: Potency [14] 39.8 µM | Potency [5] 39.8 µM
22%: max response [3]
inactive: Potency [12] | activation [16] 6.42% | activation [15] 3.88% and -4.01% | outcome [2] | outcome [4] | outcome [7] | outcome [9] | outcome [10]
inactive and 31.6 µM (active): Potency [6]

C/C=C/c1ccc(O)c(OC)c1
-13.6% and -6.37%: max response [8]
inactive: Potency [12] | Potency [13] | Potency [17] | outcome [4] | Potency [5] | outcome [9]
10.7% and 20%: max response [3]

CO[C@]12C[C@@H](COC(=O)c3cncc(Br)c3)CN(C)[C@@H]1Cc1cn(C)c3cccc2c13
inactive: Potency [12] | outcome [11]

CN(C)C(=O)Nc1ccc(Cl)c(Cl)c1
inactive: Potency [12] | Potency [13] | Potency [17] | activation [16] 0.958% | Potency [14] | activation [15] -4.05% | outcome [2] | outcome [4] | Potency [5] | outcome [9] | outcome [10]
4.49%: max response [3]
-0.181%: max response [8]

CCCCCCCCOc1ccc(C(=O)c2ccccc2)c(O)c1
16.2%: max response [3]
inactive: Potency [12] | Potency [17] | outcome [4] | Potency [5] | Potency [6] | outcome [7] | outcome [9] | outcome [10]
-1.02%: max response [8]

CC(C)(C)CC(C)(C)c1ccc(O)c(-n2nc3ccccc3n2)c1
inactive: Potency [12] | Potency [17] | activation [15] -3.64% | Potency [5] | Potency [6] | outcome [7] | outcome [10]

CCOc1ccccc1C(N)=O
inactive: Potency [12] | Potency [13] | Potency [17] | activation [16] -4.07% | outcome [1] | activation [15] -1.86% | outcome [2] | outcome [4] | Potency [5] | Potency [6] | outcome [7] | outcome [9]
-15.7%: max response [8]
-16.5%: max response [3]

Oc1c(Cl)cc(Cl)c(Cl)c1Cc1c(O)c(Cl)cc(Cl)c1Cl
inactive: activation [15] -7.2% and -4.02% | Potency [6]
active: Potency [12] 79.4 µM and 31.6 µM

COc1ccc(C(=O)c2ccccc2)c(O)c1
inactive: Potency [12] | Potency [13] | activation [16] 0.242% and -6.84% | outcome [1] | activation [15] 4.95% and -5.72% | outcome [2] | outcome [4] | Potency [5] | outcome [10]
-3.7% and 9.95%: max response [3]
